Source: PubChem BioAssay (National Center for Advancing Translational Sciences (NCATS))
In the library only some 21% were active in any assay of this set; here they are far more common.
Pf growth 48h: inhibits P. falciparum growth in the first generation, 48 h | P. falciparum luciferase growth in erythrocytes, 48 h | Potency, µM (series often up to 28.7 µM), most hits filed as inhibitors | 310,000 compounds, 5.9% hits | AID 504832
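Cell-based growth assay: transgenic P. falciparum expressing firefly luciferase, cultured in red cells within RPMI 1640 containing 0.5% w/v Albumax, 24 mM bicarbonate and gentamycin. A drop in luciferase activity indicates inhibition.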
Shiga toxin inh: inhibitors of Shiga toxin in Vero cells; Vero cells, Shiga toxin protein synthesis inhibition reporter; 290,000 compounds, 9.2% hits; inhibition, % at 38.7 µM; AID 2315; in the data active = inhibition mostly above about 28%, no sharp cut-off; inactive = mostly below about 43%
NS1 function inh: inhibitors of influenza NS1 protein function. Potency, µM (highest dose often 46.1 µM). 270,000 compounds, 0.4% hits; calls by dose curve; note: actives are rising curves; nearly all actives have a fitted effect of over 50% in size
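Compounds were scored for reversing the slow growth caused by influenza A NS1 in S. cerevisiae, measured by optical density at 600 nm. Assay medium contained 2% galactose at pH 6.0; NS1-free yeast of the same strain were the positive control.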
Cycloheximide cs: affects cycloheximide protein synthesis inhibition readout, counter-screen; 300,000 compounds, 12% hits; cell reporter, cycloheximide protein synthesis inhibition counterscreen; max response, %; AID 2314; in the data active = max response mostly above about 13%, no sharp cut-off; inactive = mostly below about 14%; note: read at 38.3 µM for the half of the compounds with a filed dose
FBPA Giardia inh: Giardia lamblia aldolase inhibition. purified Giardia FBPA. Potency, µM (series often up to 59.6 µM), hits mostly inhibitors. A8B2U2. 290,000 compounds, 0.71% hits. AID 2451; note: nearly all actives have a fitted effect of over 55% in size
Target sequence (A8B2U2 whole entry, looked up): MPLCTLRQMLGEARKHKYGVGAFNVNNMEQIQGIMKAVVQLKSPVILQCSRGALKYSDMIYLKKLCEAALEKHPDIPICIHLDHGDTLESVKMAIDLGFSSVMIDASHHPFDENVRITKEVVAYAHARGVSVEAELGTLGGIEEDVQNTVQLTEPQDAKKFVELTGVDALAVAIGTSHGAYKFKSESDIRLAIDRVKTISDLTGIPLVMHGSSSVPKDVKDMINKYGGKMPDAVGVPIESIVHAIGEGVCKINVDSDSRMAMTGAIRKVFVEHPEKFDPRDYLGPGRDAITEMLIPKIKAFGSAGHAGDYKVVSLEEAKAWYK
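Giardia FBPA (40 nM reagent) was preincubated 10 min at RT with compound (up to 57.5 uM final), then substrate plus GAPDH/TPI/NAD/arsenate coupling system with diaphorase/resazurin was added; resorufin fluorescence (525/598 nm) was read after 20 min.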
Pf growth 96h: inhibits malaria parasite growth, 96 h; P. falciparum luciferase reporter growth, 96 h; Potency, µM (titrated, usually from 28.7 µM), usual class: inhibitors; 320,000 compounds, 6.9% hits; AID 504834
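Two parasite generations (96 h, 37 C, 5% CO2) of compound exposure in infected erythrocytes (0.05% parasitemia, 2% hematocrit). Luciferase-reporter P. falciparum; decreased luminescence indicates inhibited growth, aimed at apicoplast-acting delayed death.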
Numbers stand for hits; - = inactive; ? = inconclusive; . = not tested or not shown; [ ] = dose if it differs, or a comment. Unless noted, calls come from the whole dose curve; as a rule, active = well fitted curve in the direction sought with a large enough effect; inconclusive = small, poorly fitted or top-dose-only effect, or another doubt; inactive = no such curve, though single readings can be large; an effect the other way counts as inactive or inconclusive.

SMILES	Pf growth 48h	Shiga toxin inh	NS1 function inh	Cycloheximide cs	FBPA Giardia inh	Pf growth 96h
COc1ccc(Nc2nc(-c3sc(N)nc3C)cs2)cc1	-	56	?	25	-	-
NC(=O)CCC(=O)N1CCCC(C(=O)c2ccc(C(F)(F)F)cc2)C1 (stereo unspecified)	-	-	-	-	-	13µM
CC1CC(C)CN(S(=O)(=O)c2ccc3c(c2)CCN3C(=O)C2CC2)C1 (stereo unspecified)	-	-	-	-	.	?
CC(C)CC(NC(N)=O)C(=O)NCc1ccccc1Cl (stereo unspecified)	-	-	.	35.5	-	-
CC(Oc1ccccc1)C(=O)N(CCC1=CCCCC1)c1c(N)n(Cc2ccccc2)c(=O)[nH]c1=O (stereo unspecified)	?	-	-	-	.	?
COc1ccccc1OCCOc1ccc(C(=O)c2ccccc2)cc1	-	-	-	-	-	?
COc1ccc(C(=O)c2ccc(OC)c(OC)c2)cc1OC	-	-	-	-	-	-
CCOC(=O)C1=C(CC)Nc2ccccc2N=C1NC(=O)Nc1ccc(Cl)c(Cl)c1	.	-	-	-	-	2.62µM
COc1ccc(C(CNC(=O)c2cccc(NC(=O)c3cccs3)c2)N2CCCC2)cc1 (stereo unspecified)	12µM	.	.	.	.	5.9µM
Cc1c(C)c2c(c(C)c1O)CC[C@@](C)(CCC[C@@H](C)CCC[C@@H](C)CCCC(C)C)O2	-	.	.	.	-	-
Nc1c(S(=O)(=O)c2ccccc2)c2nc3ccccc3nc2n1CCN1CCOCC1	?	-	-	-	-	?
C[C@@H]1CC[C@@H]2N(C1)C[C@H]1[C@@](O)([C@H](O)C[C@]3(O)[C@H]4CC[C@H]5[C@]6(O)O[C@]4(C[C@]13O)[C@@]5(C)CC[C@@H]6O)[C@@]2(C)O	.	.	-	.	.	.
COc1ccccc1C(CNC(=O)c1cccc(S(=O)(=O)Nc2ccc(C)cc2)c1)N1CCCC1 (stereo unspecified)	13µM	.	.	.	.	15µM
Cc1nc(C)c(-c2csc(N)n2)s1	-	-	-	-	-	0.33µM
COc1ccc(C(=O)Nc2ccccc2)cc1NC(=O)c1cccs1	-	-	-	-	.	-
Cc1ccc(-c2nc(-c3ccncc3)no2)cc1	-	72	-	52	-	-
O=C(O)C(Cc1ccc(Cl)cc1)Sc1nc2ccccc2[nH]1 (stereo unspecified)	-	-	-	-	-	-
Cc1ccc2c(c1)CCCN2C(=O)c1ccncc1	-	-	-	-	-	.
CCOC(=O)c1sc2nc(C)nc(NCc3ccc(Cl)cc3)c2c1C	9.28µM	-	-	-	-	?
O=C(c1ccc(F)cc1)N1CCN2C(=O)c3ccccc3C12c1ccc(Cl)cc1 (stereo unspecified)	13.1µM	-	-	-	-	5.22µM
CCOc1cc(C2NCc3ccccc3-n3cccc32)ccc1OC (stereo unspecified)	?	-	-	-	-	-
CCCn1c(CNC(=O)c2ccccc2)nc2ccccc21	-	-	-	-	-	2.94µM
CN(C)CCCSc1nc2ccccc2s1	-	68.1	.	22.6	-	-
Cc1cccc(NC(=O)c2ccccn2)c1C	-	77	-	32	-	-
Cc1ccc(S(=O)(=O)c2c(N)n(Cc3ccco3)c3nc4ccccc4nc23)cc1C	10µM	-	?	-	-	.
SMILES	Pf growth 48h	Shiga toxin inh	NS1 function inh	Cycloheximide cs	FBPA Giardia inh	Pf growth 96h
CN1N=C2c3ccccc3CCCC2C1c1ccc(F)cc1 (stereo unspecified)	-	76	-	39	-	-
Cc1ccc(C(=O)COC(=O)CCc2nc3ccccc3[nH]c2=O)cc1C	-	-	-	-	-	2.62µM
Cn1c(=O)cnc2cnc(Oc3ccccc3)nc21	.	.	.	.	-	.
CCC1CCc2sc(C(=O)N3CCCN(C)CC3)cc2C1 (stereo unspecified)	-	-	-	23	-	-
O=S(=O)(O)c1cccc(N=Nc2c(O)ccc3ccccc23)c1	?	-	-	-	-	10µM
N#C/C(=C(/O)c1ccc(C(=O)c2ccccc2)cc1)c1nc2ccccc2[nH]1	-	-	-	-	-	-
O=C(Nc1ccc2c(c1)OCO2)Nc1ccccc1F	-	108.5	-	57.1	.	-
O=C(NCC(c1cccnc1)N1CCN(c2ccc(F)cc2)CC1)Oc1ccccc1 (stereo unspecified)	8.3µM	-	-	-	-	?
O=C(O)c1cc(=O)c2cccc(O)c2[nH]1	.	-	.	-	?	.
COCCNC(=O)C1(C(F)(F)F)C/C(=C\Cc2ccccc2)CCCO1 (stereo unspecified)	.	-	.	-	-	.
COc1ccc(N2CCN(c3ccc(S(=O)(=O)N(C(C)C)C(C)C)cn3)CC2)cc1	?	-	-	-	-	-
COc1ccc(SCCN2CC[C@@H](C(C)(C)C)CCC2=O)cc1	-	.	.	.	.	?
O=C1c2ccccc2NC2(CCCCC2)N1N=C1CCCCC1	-	44	-	60	-	?
Cc1cc(Nc2ccc(N(C)C)cc2)n2ncnc2n1	2.33µM	97.7	-	43.5	-	-
CCn1c(COc2ccc(OC)cc2)nc2ccccc21	-	80.0	-	50.5	.	4.65µM
COc1cccc(N/C(SCc2cccc([N+](=O)[O-])c2)=C(/C#N)C(=O)NCc2cccs2)c1	10.4µM	-	-	-	-	?
FC(F)Oc1ccc(NC(=S)NCc2nc3ccccc3[nH]2)cc1	-	-	-	-	-	-
COC(=O)[C@@H]1CC[C@H](C)[C@@H](c2ccc(C)cc2)N1C(=O)c1ccc(/C=N\OC[C@@H](C)[C@H](OCc2ccccc2)C(C)C)cc1	.	.	.	.	-[12.9 µM]	.
Nc1nc(-c2ccccc2)c(C(=O)Nc2ccccc2)s1	-	-	.	-	-	-
Fc1ccccc1COc1ccc(Br)cc1CNCc1cccnc1	13µM	-	-	-	-	?
CN1CCN(S(=O)(=O)c2ccc(Br)c3ccccc23)CC1	-	-	-	-	-	-
CC1S/C(=N/N=C/c2ccco2)N(Cc2ccc(F)cc2)C1=O (stereo unspecified)	-	57	-	30	-	-
CCCCCn1c(=O)c(C(=O)NCCc2ccccc2)c(O)c2ccccc21	14.7µM	.	-	-	-	5.86µM
COc1ccc(C(=O)c2nccc3cc(OC)c(OC)cc23)cc1OC	1.2µM	.	.	.	.	0.74µM
O=C(N/N=C/c1ccc([N+](=O)[O-])o1)c1cc2ccccc2o1	?	-	-	-	-	?
SMILES	Pf growth 48h	Shiga toxin inh	NS1 function inh	Cycloheximide cs	FBPA Giardia inh	Pf growth 96h
NCCNCCN	.	91.5	.	43.5	17.7µM	.
Cc1cc(C)c2oc(C(=O)N(Cc3ccccc3)c3ccccn3)cc(=O)c2c1	12µM	-	-	-	-	?
CC1=C(C(=O)OC2CCCC2)C(c2coc3ccc(C)cc3c2=O)C2=C(CCCC2=O)N1 (stereo unspecified)	?	-	.	-	-	-
COc1cccc(/C=C(\C#N)c2nc3ccccc3[nH]2)c1OCC(=O)O	-	67	-	31	-	?
CNC(=O)c1nnsc1S(=O)c1ccc(Cl)cc1 (stereo unspecified)	15µM	98	.	55	-	?
COc1ccccc1CNC(=O)[C@H](C)NC(=O)C1CCN(C(=O)[C@H](CCSC)NC(=O)OC(C)(C)C)CC1	?	-	-	-	-	-
